Data on five compounds can be found in the supplement of paper PMC10515830.

Holding throughout (details): 10 µM; exposure time 6 h
Assay [1] concerns Danio rerio larvae (5 dpf). Put plainly: difference in excitability vs DMSO (percentage points); higher = more excitable than DMSO. A digest of the protocol:
(§1)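 Wild-type 5 dpf zebrafish larvae in 96-well plates were given 100 µL egg water containing library compound at 10 µM final for 6 h. After 3 h of exposure, plates at 28.5 ℃ were photographed every 6 s during a 3-h programme of moving lines and 100 ms, 400Hz tones. Z-LaP Tracker (a DeepLabCut model) quantified each behaviour, averaged over 48 larvae per compound. Values are the compound mean minus the DMSO-vehicle control, in percentage points.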

For assay [2], the system named is Danio rerio larvae (5 dpf). The assay can be described thus: difference in startle response vs DMSO (percentage points); higher = stronger startle than DMSO. A digest of the protocol: as §1
Assay [3] concerns Danio rerio larvae (5 dpf). Put plainly: difference in activity during first hour vs DMSO (percentage points); higher = more activity than DMSO. The essentials: as §1
The test system of assay [4] is Danio rerio larvae (5 dpf). Put plainly: difference in habituation to acoustic stimuli vs DMSO (percentage points); higher = more habituation than DMSO. A digest of the protocol:
as §1

Assay [5] relates to Danio rerio larvae (5 dpf). The assay can be described thus: difference in combined optomotor response to red, green and blue moving lines vs DMSO (percentage points); higher = stronger optomotor response than DMSO. A digest of the protocol: as §1

Structures can show the parent of a compound that is named as a salt.

Compound `Nc1nc(Cl)nc2c1ncn2[C@@H]1O[C@H](CO)[C@@H](O)[C@@H]1F` [Clofarabine] showed a difference in excitability in assay [1] of -0.183. Further, the “difference in startle response” value in assay [2] was -0.201. In addition, in assay [3], the “difference in activity during first hour” value came out at 0.725. The “difference in habituation to acoustic stimuli” value in assay [4] turned out to be 2.7. In addition, in assay [5], the difference amounted to 1.77.
The corresponding values for `CC1=C(/C=C/C(C)=C\C=C\C(C)=C\C(=O)O)C(C)(C)CCC1` [9-cis-Retinoic Acid] are 5.5, -1.66, 5.1, 10.2 and 2.9.
The corresponding values for `C[C@@H]1CCO[C@H]2Cn3cc(C(=O)NCc4ccc(F)cc4F)c(=O)c(O)c3C(=O)N12` [Dolutegravir] are 9.08, 3.83, 7.43, 1.07 and 7.64.
The corresponding values for `C[C@@H](O[C@H]1OCCN(Cc2n[nH]c(=O)[nH]2)[C@H]1c1ccc(F)cc1)c1cc(C(F)(F)F)cc(C(F)(F)F)c1` [Aprepitant] are 9.22, -5.06, 6.23, -3.45 and 4.82.
For the compound `CN(C)CCOC(c1ccccc1)c1ccccc1` [Diphenhydramine (hydrochloride)], in assay [1], the difference in excitability was -0.341. The “difference in startle response” value in assay [2] is 0.108. The “difference in activity during first hour” value in assay [3] is -10.6. Besides, the “difference in habituation to acoustic stimuli” value in assay [4] was -3.37. The difference in assay [5] turned out to be 3.89.
